The source of these data is PubChem BioAssay (NCI).

Values joined by “and” are separate entries in the source; they are usually repeats but may differ in a detail not shown here. Equal values may be shown once. This is part of a sample that, as a whole, favours compounds with a hit. Of some 83,000 tested, about 20% had one in any assay.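 The endpoint reported here, percent growth, reads 100 for growth as untreated, 0 for no net growth and -100 for all cells dead.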 Active and inactive are the calls of the source. How the source made its calls: active means growth percent below 10; inactive means the rest.

Some test systems named below: HCT-15 colon; HT29 colon; SNB-75 CNS; SNB-19 CNS; U251 CNS; PC-3 prostate; SK-MEL-5 melanoma; UACC-62 melanoma; LOX IMVI melanoma; SK-MEL-28 melanoma; SK-MEL-2 melanoma; EKVX NSCLC; SN12C renal; UO-31 renal; TK-10 renal; ACHN renal; A498 renal; CCRF-CEM leukemia; MOLT-4 leukemia; CAKI-1 renal.
What all share (test): NCI-60 one-dose screen, 48 h (100 = growth as untreated, 0 = no growth, -100 = all killed)
Conditions in all cases: 10 µM unless noted

For the compound `NC(=O)C1CC2C=CC1C2` (centres undefined), the growth with HCT-15 colon was 107% (inactive) and 106% (inactive); with HT29 colon, 107% (inactive) and 114% (inactive); with SNB-75 CNS it was 87% (inactive) and 93.8% (inactive); with SNB-19 CNS, 92.1% (inactive); with U251 CNS, 98.7% (inactive) and 99.8% (inactive); in the assay on PC-3 prostate, 100% (inactive) and 98.4% (inactive). The growth is 99.9% (inactive) and 109% (inactive) in the assay on SK-MEL-5 melanoma; 102% (inactive) and 94.3% (inactive) in the assay on UACC-62 melanoma; 90.1% (inactive) and 94.2% (inactive) with LOX IMVI melanoma; 104% (inactive) and 101% (inactive) in the assay with SK-MEL-28 melanoma; 98.6% (inactive) and 112% (inactive) in the assay with SK-MEL-2 melanoma; 102% (inactive) and 94.7% (inactive) in the assay on EKVX NSCLC. For the same compound, the growth in the assay on SN12C renal was 103% (inactive) and 99.6% (inactive); in the assay on UO-31 renal it was 100% (inactive) and 86.8% (inactive); in the assay on TK-10 renal, 120% (inactive) and 117% (inactive); in the assay on ACHN renal, 101% (inactive) and 95.3% (inactive); in the assay on A498 renal, 112% (inactive) and 89.4% (inactive); with CCRF-CEM leukemia, 118% (inactive) and 96.2% (inactive). In the assay with MOLT-4 leukemia, the growth was 103% (inactive) and 102% (inactive).

On to `Cc1nnc(NC/C=C/c2ccccc2)s1`, for which the growth with HCT-15 colon was 98.3% (inactive) and 104% (inactive); in the assay with HT29 colon, 107% (inactive) and 116% (inactive); with SNB-75 CNS, 86.3% (inactive) and 103% (inactive); in the assay on SNB-19 CNS it was 108% (inactive) and 113% (inactive); in the assay with U251 CNS it was 97.8% (inactive); in the assay on PC-3 prostate, 94% (inactive) and 99.5% (inactive). Besides, the growth in the assay on SK-MEL-5 melanoma is 101% (inactive) and 102% (inactive); in the assay with UACC-62 melanoma, 104% (inactive); with LOX IMVI melanoma it was 96.1% (inactive) and 97.5% (inactive); in the assay on SK-MEL-28 melanoma it was 104% (inactive) and 103% (inactive); in the assay on SK-MEL-2 melanoma it was 122% (inactive); in the assay on EKVX NSCLC, 101% (inactive). Also, the growth in the assay on SN12C renal was 105% (inactive) and 108% (inactive); with UO-31 renal, 87.1% (inactive) and 91.2% (inactive); with TK-10 renal it was 96.4% (inactive) and 111% (inactive); with ACHN renal it was 103% (inactive) and 112% (inactive); with A498 renal it was 96.1% (inactive); with CCRF-CEM leukemia, 113% (inactive). Moreover, in the assay on MOLT-4 leukemia, the growth is 92.8% (inactive) and 111% (inactive).

As to `COC(=O)c1nc(N)nc(C(=O)OC)c1C(=O)c1ccc(OC)cc1`, the growth in the assay on HCT-15 colon is 107% (inactive) and 42% (inactive); with HT29 colon it was 113% (inactive) and 68.2% (inactive); with SNB-75 CNS, 95.2% (inactive) and 76% (inactive); with SNB-19 CNS, 98.1% (inactive) and 69.9% (inactive); in the assay on U251 CNS it was 106% (inactive) and 49.6% (inactive); in the assay on PC-3 prostate, 99% (inactive) and 46% (inactive). The growth with SK-MEL-5 melanoma was 104% (inactive) and 57.4% (inactive); in the assay with UACC-62 melanoma, 102% (inactive) and 35% (inactive); in the assay with LOX IMVI melanoma it was 97.7% (inactive) and 52.8% (inactive); in the assay with SK-MEL-28 melanoma it was 116% (inactive) and 69% (inactive); in the assay with SK-MEL-2 melanoma it was 108% (inactive) and 77.3% (inactive); with EKVX NSCLC, 101% (inactive) and 59.3% (inactive). For the same compound, the growth was 113% (inactive) and 78.5% (inactive) in the assay on SN12C renal; 89.6% (inactive) and 66.3% (inactive) with UO-31 renal; 105% (inactive) and 92.8% (inactive) in the assay on TK-10 renal; 104% (inactive) and 52.9% (inactive) in the assay with ACHN renal; 94.8% (inactive) and 73.6% (inactive) in the assay on CAKI-1 renal; 133% (inactive) and 141% (inactive) in the assay with A498 renal. Moreover, the growth in the assay on CCRF-CEM leukemia is 104% (inactive) and 39.7% (inactive); with MOLT-4 leukemia it was 136% (inactive) and 12.8% (inactive).

For the compound `Cc1cc(O)c(C(C)C)cc1S(=O)(=O)O` (tested in a mixture with another compound), the growth in the assay on HCT-15 colon is 96.7% (inactive) and 7.09% (active) and 99.5% (inactive); with HT29 colon, 100% (inactive) and -3.9% (active) and 109% (inactive); in the assay with SNB-75 CNS it was 84.1% (inactive) and 10.4% (inactive) and 80.2% (inactive); in the assay with SNB-19 CNS it was 103% (inactive) and 35.4% (inactive) and 100% (inactive); in the assay on U251 CNS it was 90.3% (inactive) and 9.28% (active) and 102% (inactive); with PC-3 prostate it was 96.1% (inactive) and 19.8% (inactive) and 81.7% (inactive). Also, the growth in the assay with SK-MEL-5 melanoma was 96.6% (inactive) and -34% (active) and 99.9% (inactive); in the assay on UACC-62 melanoma it was 87.4% (inactive) and 32.5% (inactive) and 91.3% (inactive); in the assay on LOX IMVI melanoma it was 92.1% (inactive) and 0.911% (active) and 107% (inactive); with SK-MEL-28 melanoma, 110% (inactive) and 40.6% (inactive) and 107% (inactive); in the assay on SK-MEL-2 melanoma, 99.6% (inactive) and 54% (inactive) and 112% (inactive); in the assay on EKVX NSCLC it was 93.2% (inactive) and 29.5% (inactive). Also, the growth was 92.4% (inactive) and 22.6% (inactive) and 102% (inactive) in the assay with SN12C renal; 90.7% (inactive) and -18.5% (active) and 77.4% (inactive) with UO-31 renal; 87.8% (inactive) and 33.8% (inactive) and 132% (inactive) in the assay on TK-10 renal; 91.8% (inactive) and 10.8% (inactive) and 92.4% (inactive) in the assay with ACHN renal; 67.7% (inactive) and 12.1% (inactive) and 74.4% (inactive) in the assay on CAKI-1 renal; 103% (inactive) and -18.3% (active) and 112% (inactive) in the assay with A498 renal. The growth with CCRF-CEM leukemia is 94.5% (inactive) and 16.4% (inactive); with MOLT-4 leukemia, 118% (inactive) and 9.88% (active) and 107% (inactive).

Turning to `CCc1c(CC(=O)O)c2cc(C)ccc2n1Cc1ccc(Cl)cc1`, the growth in the assay with HCT-15 colon was 99.2% (inactive) and 98.3% (inactive); in the assay with HT29 colon, 109% (inactive) and 117% (inactive); in the assay on SNB-75 CNS it was 84.1% (inactive) and 93.7% (inactive); with SNB-19 CNS it was 102% (inactive) and 90.6% (inactive); with U251 CNS, 107% (inactive) and 93.7% (inactive); with PC-3 prostate, 95% (inactive). The growth in the assay with SK-MEL-5 melanoma is 93.8% (inactive) and 97.2% (inactive); with UACC-62 melanoma it was 84.9% (inactive) and 83.8% (inactive); in the assay with LOX IMVI melanoma, 103% (inactive) and 101% (inactive); in the assay with SK-MEL-28 melanoma, 129% (inactive) and 125% (inactive); in the assay on SK-MEL-2 melanoma, 103% (inactive) and 90.9% (inactive); with EKVX NSCLC it was 98.8% (inactive) and 93.4% (inactive). Further, the growth in the assay on SN12C renal was 91.1% (inactive) and 82.4% (inactive); in the assay with UO-31 renal, 76.6% (inactive) and 73.4% (inactive); in the assay on TK-10 renal, 99.7% (inactive) and 262% (inactive); with ACHN renal, 93.5% (inactive) and 96.1% (inactive); with A498 renal, 114% (inactive) and 108% (inactive); with CCRF-CEM leukemia, 97.4% (inactive) and 106% (inactive). Further, the growth in the assay with MOLT-4 leukemia was 96.9% (inactive) and 152% (inactive).

For the compound `O=C(Nc1ccc(Br)cc1)c1cc(Br)ccc1O`, the growth in the assay with HCT-15 colon is 15.2% (inactive) and 15.6% (inactive); with HT29 colon, 92.1% (inactive) and 36.7% (inactive); with SNB-75 CNS, -10.1% (active) and 49.2% (inactive); in the assay with SNB-19 CNS, 22.1% (inactive) and 23.1% (inactive); in the assay with U251 CNS, 15.4% (inactive) and 10.2% (inactive); in the assay on PC-3 prostate it was 5.68% (active) and 3.31% (active). In addition, the growth with SK-MEL-5 melanoma is -65.5% (active) and -83.1% (active); in the assay on UACC-62 melanoma, 3.77% (active) and -27.9% (active); in the assay on LOX IMVI melanoma, 2.39% (active) and 8.77% (active); with SK-MEL-28 melanoma it was 27% (inactive) and 16.4% (inactive); with SK-MEL-2 melanoma it was -30.5% (active) and 13.2% (inactive); with EKVX NSCLC, 11% (inactive) and 13.6% (inactive). Also, the growth in the assay on SN12C renal is 6.5% (active) and -10.3% (active); with UO-31 renal, -12.3% (active) and 0.207% (active); with TK-10 renal it was 9.29% (active) and 1.36% (active); in the assay with ACHN renal, 9.36% (active) and -2.71% (active); in the assay on A498 renal, -12.7% (active) and -34.6% (active); in the assay on CCRF-CEM leukemia, 23.4% (inactive) and 3.66% (active). In the assay on MOLT-4 leukemia, the growth was 17.4% (inactive) and -33.2% (active).

Take `CC(=O)Nc1ccc2cc3ccc(NC(C)=O)cc3nc2c1`: the growth with HCT-15 colon is 103% (inactive) and 106% (inactive); in the assay on HT29 colon, 97.3% (inactive) and 90.1% (inactive); in the assay on SNB-75 CNS it was 71.1% (inactive) and 83.1% (inactive); with SNB-19 CNS, 79.2% (inactive) and 73.4% (inactive); in the assay with U251 CNS, 74.3% (inactive) and 72.3% (inactive); with PC-3 prostate, 75.1% (inactive) and 42.4% (inactive). The growth in the assay with SK-MEL-5 melanoma is 92.2% (inactive) and 105% (inactive); in the assay with UACC-62 melanoma it was 82.2% (inactive) and 85.7% (inactive); in the assay with LOX IMVI melanoma, 89% (inactive) and 85.9% (inactive); in the assay with SK-MEL-28 melanoma, 110% (inactive) and 139% (inactive); in the assay with SK-MEL-2 melanoma, 95.9% (inactive) and 108% (inactive); in the assay with EKVX NSCLC it was 80.6% (inactive) and 78.4% (inactive). The growth with SN12C renal was 52.6% (inactive) and 52.2% (inactive); with UO-31 renal, 79% (inactive) and 76% (inactive); in the assay with TK-10 renal, 136% (inactive) and 119% (inactive); with ACHN renal, 79.1% (inactive) and 58.4% (inactive); in the assay on A498 renal, 115% (inactive) and 113% (inactive); in the assay with CCRF-CEM leukemia, 78.9% (inactive) and 104% (inactive). Also, the growth in the assay on MOLT-4 leukemia was 54.9% (inactive) and 74.7% (inactive).

As to `CCCCCCCCCCCCCCCc1cc(O)ccc1N`, the growth was 89.4% (inactive) and 75.6% (inactive) with HCT-15 colon; 105% (inactive) and 107% (inactive) in the assay on HT29 colon; 63.5% (inactive) and 30.1% (inactive) with SNB-75 CNS; 96.8% (inactive) and 118% (inactive) in the assay with SNB-19 CNS; 68.1% (inactive) and 81.1% (inactive) with U251 CNS; 34.6% (inactive) and 22.2% (inactive) in the assay with PC-3 prostate. Besides, the growth is 100% (inactive) and 78.6% (inactive) in the assay with SK-MEL-5 melanoma; 84.3% (inactive) with UACC-62 melanoma; 34.5% (inactive) and -35.1% (active) with LOX IMVI melanoma; 106% (inactive) and 103% (inactive) in the assay on SK-MEL-28 melanoma; 105% (inactive) and 106% (inactive) with SK-MEL-2 melanoma; 86.6% (inactive) and 85.6% (inactive) in the assay with EKVX NSCLC. Also, the growth is 51.2% (inactive) and 62.2% (inactive) in the assay on SN12C renal; -59.8% (active) and 20.5% (inactive) in the assay on UO-31 renal; 123% (inactive) and 98.3% (inactive) in the assay on TK-10 renal; 90% (inactive) and 76.8% (inactive) in the assay on ACHN renal; 133% (inactive) and 122% (inactive) in the assay with A498 renal; 5.23% (active) and -6.89% (active) in the assay with CCRF-CEM leukemia. The growth in the assay with MOLT-4 leukemia is -1.13% (active) and -2.69% (active).
